Common to all, as to test: NCI-60 one-dose screen, 48 h (100 = growth as untreated, 0 = no growth, -100 = all killed)
Holding throughout (conditions): 10 µM unless noted

The test system of assay [1] is DU-145 prostate.
Assay [2] has as its system K-562 leukemia.
Assay [3] deals with MALME-3M melanoma.
Assay [4] relates to MDA-MB-231 breast.
For assay [5], the system named is RXF 393 renal.
Assay [6] deals with SF-268 CNS.
The subject of assay [7] is SF-295 CNS.
For assay [8], the system named is SF-539 CNS.
For assay [9], the system named is UACC-257 melanoma.
Assay [10] relates to M14 melanoma.

About 83,000 compounds went through this panel and 20% of them were active in at least one assay; those are over-represented in the sample as a whole.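 Assay: single dose, 48 h. Readout: percent growth (0 = no net growth; negative = cell death). Active: <10.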 A number with no mark means an inactive call. Activity calls are given as the source filed them.

Regarding `CCn1cnc2c(Nc3cccc(Cl)c3)nc(N[C@@H]3CCCC[C@@H]3N)nc21`, the growth was 6.73% (active) in assay [1]; -2.92% (active) in assay [2]; 15% in assay [3]; -22.3% (active) in [4]; -44.5% (active) in assay [5]; 0.266% (active) in [6]. Also, the growth in assay [7] is 9.85% (active); in [8] it was -5.76% (active); in assay [9], 14.1%; in assay [10], -45.8% (active).

Consider `C1CCC([PH+](C2CCCCC2)C2CCCCC2[PH+](C2CCCCC2)C2CCCCC2)CC1.O=C(C1[CH-]CCCC1)C1CCCC[N-]1.[Au]` (stereo not given), for which the growth was -38.7% (active) in [1]; 5.08% (active) in assay [2]; -66.3% (active) in assay [3]; -54.9% (active) in assay [4]; -95.2% (active) in assay [5]; -28.5% (active) in assay [6]. For the same compound, the growth in [7] is -46.8% (active); in assay [8], -87.9% (active); in assay [9], -45.6% (active); in [10], -52.2% (active).

Regarding `N#CCCNc1ccccc1`, the growth in assay [1] was 116%; in assay [2], 98.3%; in [3] it was 120%; in [4] it was 111%; in [5] it was 106%; in assay [6], 97.7%. In addition, the growth was 101% in [7], 98.1% in assay [8], 118% in assay [9] and 112% in assay [10].

As to `CC(=O)O[C@H](C[C@H](C(C)C)N(C)C(=O)[C@@H](NC(=O)[C@H]1CCCCN1C)C(C)C)c1nc(C(=O)N[C@@H](Cc2ccccc2)C[C@H](C)C(=O)O)c(C)s1`, the growth in [1] was 21.8%; in assay [2], 14%; in [3] it was 58.5%; in [4] it was 23.5%; in assay [5], 53.9%; in assay [6] it was 29.7%. Moreover, the growth is 15.9% in assay [7], 4.22% (active) in assay [8], 46.3% in [9] and 6.5% (active) in assay [10].

Take `O=C([O][Hg][c]1ccccc1)c1ccccc1`: the growth was -35.7% (active) in [1]; -21.4% (active) in [2]; -4.96% (active) in assay [3]; -53.1% (active) in assay [4]; -72.4% (active) in [5]; -34.9% (active) in [6]. Further, the growth is 56.8% in assay [7], 19.4% in assay [8], -30% (active) in assay [9] and -68.3% (active) in [10].

As for `CNC(=O)Oc1ccc(C(C)(C)C)cc1OC(=O)NC`, the growth in assay [1] was 105%; in [2] it was 97.6%; in [3], 104%; in [4] it was 105%; in [5] it was 108%; in [6], 105%. The growth in assay [7] was 98.6%; in [8], 103%; in assay [9] it was 92%; in assay [10], 93.3%.

Regarding `CC1=C(O)[C@@](C)(CCCCC[C@H](C)CCCCc2ccc(O)cc2)OOC1=O`, the growth is 113% in [1]; 94.4% in assay [2]; 87.3% in [3]; 85.2% in assay [4]; 111% in assay [5]; 110% in [6]. The growth in [7] was 90.4%; in [8], 101%; in assay [9] it was 89.8%; in assay [10], 96.6%.

`O=C(CC1(O)C(=O)N(Cc2ccccc2)c2ccc(Br)cc21)c1ccc(C(=O)NCC2CCC3(CC2)OOC2(CCCCC2)OO3)cc1` (stereo not given): the growth in assay [1] was -98.8% (active); in [2], -5.58% (active); in [3] it was -68.1% (active); in assay [4], -73.9% (active); in assay [5], -76.5% (active); in [6], -1.12% (active). For the same compound, the growth is 29.3% in [7], -85.1% (active) in assay [8], 57% in [9] and 41.9% in assay [10].

In the case of `N#CC1(c2ccccc2)CCN(Cc2ccccc2)CC1`, the growth in [1] was 107%; in assay [2], 98.3%; in [3], 138%; in [4], 110%; in [5] it was 105%; in assay [6] it was 94.9%. Moreover, the growth was 89.9% in assay [7], 107% in [8], 115% in [9] and 106% in assay [10].

Consider `CCCCCCC(=O)NC1=C(N2CC2)C(=O)C(NC(=O)CCCCCC)=C(N2CC2)C1=O`, for which the growth was 15.6% in assay [1]; 70.7% in [2]; 7.93% (active) in assay [3]; 24.8% in assay [4]; 25.7% in [5]; 52.9% in assay [6]. The growth is 29.7% in assay [7], 61.7% in assay [8], 34.2% in [9] and 20.5% in assay [10].

Turning to `O=C1NC(=O)C(=Cc2cn(C(=O)c3ccccc3)c3ccccc23)C(=O)N1`, the growth in assay [1] is 113%; in assay [2], 141%; in assay [3], 90.5%; in assay [4], 88.9%; in assay [5] it was 45%; in assay [6] it was 102%. In addition, the growth in [7] is 116%; in [8] it was 87.6%; in [9], 87%; in [10], 95.3%.

Consider `C/C(=C\c1ccn(-c2ccc(N)cc2C(F)(F)F)n1)[C@@H]1C[C@@H]2O[C@]2(C)CCC[C@H](C)[C@H](O)[C@@H](C)C(=O)C(C)(C)[C@@H](O)CC(=O)O1`, for which the growth was -14.1% (active) in [1]; 6.1% (active) in assay [2]; 39.9% in [3]; 16.4% in [4]; 9.23% (active) in assay [5]; 22.5% in assay [6]. The growth is 2.39% (active) in assay [7], 3.05% (active) in [8], 37.9% in assay [9] and -12.6% (active) in [10].

In the case of `O=C(Nc1ccc(O)cc1)C(Cl)(Cl)Cl`, the growth in assay [1] was 108%; in assay [2] it was 98.2%; in assay [3], 96.8%; in [4] it was 98.4%; in [5] it was 107%; in [6], 101%. For the same compound, the growth in assay [7] was 99.8%; in assay [8], 93.1%; in assay [9], 90.2%; in assay [10], 91.2%.

These data come from PubChem BioAssay (NCI).
